Data: PubChem BioAssay AID1259240 (Keith Lab, Institute of Cancer Science, University of …, 2017)
Active and inactive are the calls of the source. No stated cut-off is given here; in the data, active means fold change mostly below about -2 (no sharp cut-off); inactive means mostly above about -1.8.

Test: TERT promoter activity modulators, primary screen, cell-based, luciferase reporter, human (AID 1259240)
Settings: A2780 TERT promoter luciferase reporter, 16 h; at 20 µM, fold versus average of vehicle-only wells

outcome, inactive:
O=c1[nH]c(-c2ccc3nsnc3c2)nc2ccccc12

outcome, active:
Cc1ccccc1Nc1c(-c2ccccc2O)nc2cnccn12

Fold change, inactive:
CN(C)CCNC(=O)C(=O)Nc1ccc2nc3n(c(=O)c2c1)CCCCC3 1.06
CCOC(=O)CN1CC23C=CC(O2)C(C(=O)Nc2ccc(OCC)cc2)C3C1=O (stereo not given) 1.29
O=C(NC1CCCCC1)C1CCCN(S(=O)(=O)c2cnc[nH]2)C1 (stereo not given) -1.72
CCCC1=NN2C(=N)/C(=C\c3ccc(SCc4ccco4)o3)C(=O)N=C2S1 -1.68
CCCCN1C(=O)C(O)(CC(=O)c2cccs2)c2ccccc21 (stereo not given) -1.63
CCOC(=O)C1CCCN(c2c(N3CCC(N4CCCCC4)CC3)c(=O)c2=O)C1 (stereo not given) -1.11
CN(CC(=O)NCc1ccco1)S(=O)(=O)c1ccc2c(c1)CCC(=O)N2 -1.35
Fc1ccc(-c2ncc3ccccn23)cc1 1.16
Cn1c(=O)cc(SCC(=O)Nc2nc3ccccc3[nH]2)c2ccccc21 -1.01
CN1C(=O)/C(=C/c2cn(CC(=O)N3CCCc4ccccc43)c3ccccc23)c2ccccc21 1.47
CC(C)CCNC(=O)Cn1c(=O)oc2cc(S(=O)(=O)N3CCc4ccccc43)ccc21 1.17
COc1ccccc1/C=c1\sc2nc(-c3cc(OC)c(OC)c(OC)c3)nn2c1=O -1.32
Cc1cc(C(=O)N2CCC(C)CC2)on1 1.62
O=C(Nc1ccc2snnc2c1)Nc1ccccc1Cl -1.86
c1ccc(-c2nnc3ccc(NCCCN4CCc5ccccc5C4)nn23)cc1 -1.21
CSc1ccccc1NC(=O)c1onc(C)c1Cl 1.5
COc1cccc(NC2SC(=O)N(c3ccccc3)C2=O)c1 (stereo not given) 1.28
CCOC(=O)C1CCCN(c2c(NCCCN3CCN(C)CC3)c(=O)c2=O)C1 (stereo not given) -1.03
O=C(O)CSc1nc(-c2cccs2)cc(C(F)(F)F)n1 -1.48
Cc1cc(Oc2ccccc2)nc(SCC(N)=O)n1 1.5
CCOC(=O)C1=C(CS(=O)(=O)c2ccc(F)c(C)c2)NC(=O)NC1c1ccccc1 (stereo not given) 1.21
CCCc1nnc2n1Nc1nc3ccccc3nc1S2 1.62
Cn1c(=O)c(=O)n(C)c2cc(S(=O)(=O)N3CCCC3C(=O)NC3CCCCC3)ccc21 (stereo not given) 1.05
CC1CCCCN1c1nnc(NC(=O)Cn2c(=O)oc3ccccc32)s1 (stereo not given) 1.11
CC1CN(C2=NC(=O)/C(=C/c3ccccc3Br)S2)CC(C)O1 (stereo not given) -1.41
CN(CC(=O)NC(C)(C)C)S(=O)(=O)c1ccc2c(c1)c(=O)n(C)c(=O)n2C -1.36
Cn1c(=O)[nH]c(=O)c2c1nc(NCCCO)n2Cc1ccccc1Cl -1.16
Cc1cc(S(=O)(=O)n2nc(-c3cccc(F)c3)cc2N)ccc1F -1.3
O=C(CCC(=O)NC1CCCC1)NNc1nc2ccccc2c2nc(-c3ccccc3)nn12 -1.47
COc1ccccc1C(=O)[C@H]1C(=O)N[C@@]2(C)C[C@@H]1c1cccc(OC)c1O2 -1.16
c1cc2nncn2nc1N1CCN(C2CCCCC2)CC1 -1.21
Cc1cc(C)c(Cn2c3ccccc3c3cnn(CC(=O)NCC4CCCO4)c(=O)c32)c(C)c1 (stereo not given) -1.24
COc1ccc(-c2cc(N)n(S(=O)(=O)c3ccc([N+](=O)[O-])cc3)n2)cc1OC 1.17
CCOc1ccc2c(c1)CN(Cc1ccc(Cl)cc1)CO2 -1.71

Fold change, active:
COc1ccc(Cl)cc1Nc1nc(-c2c(C)nc3ncccn23)cs1 -3.45
COc1ccccc1-c1nc(-c2ccccn2)no1 -2.84
O=C(CSc1c2c(nc3cc(Cl)ccc13)CCCC2)Nc1nccs1 -3.17
CCc1nccn1S(=O)(=O)c1ccc(OC)c(OC)c1 -2.54
